A number with no mark means an inactive call. The rule behind the calls is not given here.
target: Pantothenate synthetase (Mycobacterium tuberculosis (strain ATCC 25618 / H37Rv)) (UniProt P9WIL5); assay: Coupled enzyme confirmation of inhibitors against recombinant Mtb PanC (AID 375); conditions: coupled enzyme assay; at 10 µM, stronger effect = higher value;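 note: 0% = full reaction with vehicle and 100% = no enzyme background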
Sequence (P9WIL5 whole entry, looked up): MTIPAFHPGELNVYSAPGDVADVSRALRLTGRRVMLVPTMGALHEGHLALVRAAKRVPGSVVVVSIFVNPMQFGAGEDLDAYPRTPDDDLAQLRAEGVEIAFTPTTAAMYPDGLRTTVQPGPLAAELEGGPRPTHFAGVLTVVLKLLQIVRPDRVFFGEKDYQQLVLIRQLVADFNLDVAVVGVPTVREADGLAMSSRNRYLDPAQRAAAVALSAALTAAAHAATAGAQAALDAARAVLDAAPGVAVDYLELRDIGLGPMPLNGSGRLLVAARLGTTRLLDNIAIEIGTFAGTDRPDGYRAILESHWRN

Q: Which inhibition does the source give for COc1cc(OC)cc(-c2nnc(SCC(=O)Nc3cc(C)on3)o2)c1 here?
A: The inhibition was 2%.

Q: For CC1(c2ccc(Cl)cc2)NC(=O)N(CC(=O)NC(=O)NCc2ccco2)C1=O (stereo unspecified), which inhibition is on record?
A: Its inhibition is 1%.

Q: How did the inhibition turn out when Cc1ccc(C)c(OCCCC(C)(C)C(=O)O)c1 was run?
A: Its inhibition is 0%.

Q: With COc1cccc(N2CCN(C(=O)C3C4C=CC5(CN(Cc6ccccc6Cl)C(=O)C35)O4)CC2)c1 (stereo unspecified) as the molecule, how does the inhibition read?
A: Its inhibition is 0%.

Q: Which inhibition does the source give for Cc1ccc(NC(=O)CSc2nnc(-c3cnccn3)n2Cc2ccco2)cc1C here?
A: The inhibition was 0%.

Q: With COC(=O)CC1SC(=O)NC1=O (stereo unspecified) as the molecule, how does the inhibition read?
A: The inhibition was 0%.

Q: For CNC(=O)C1C2C=CC3(O2)C1C(=O)N(C1CC1)C3C(=O)NCc1ccc(OC)cc1 (stereo unspecified), which inhibition is on record?
A: The inhibition was 0%.

Q: Which inhibition does the source give for COC(=O)c1ccccc1NC(=O)c1ccc(-c2ccccc2F)o1 here?
A: Its inhibition is 0%.

Q: Which inhibition does the source give for CCCCc1nccn1CCn1ccnc1CCCC here?
A: Its inhibition is 0%.

Q: With COc1ccc(OC)c(C2C(C(=O)Nc3ccc(F)cc3)=C(C)Nc3nc(CCCO)nn32)c1 (stereo unspecified) as the molecule, how does the inhibition read?
A: Its inhibition is 5%.

Q: How did the inhibition turn out when CCCCC(=O)O[C@H]1CC[C@H]2[C@@H]3CCc4cc(O)ccc4[C@H]3CC[C@]12C was run?
A: The inhibition was 6%.

Q: With CCCCn1cnc2c(c1=O)c1nc3ccccc3nc1n2Cc1ccc2c(c1)OCO2 as the molecule, how does the inhibition read?
A: Its inhibition is 0%.

Q: Which inhibition does the source give for CN(C)S(=O)(=O)c1ccc(C(=O)N2CCC(c3nc4ccccc4o3)CC2)cc1 here?
A: The inhibition was 5%.

Q: With CCOC(=O)c1cnn(-c2cc(C)nc3c(-c4ccccc4)c(C)nn23)c1N as the molecule, how does the inhibition read?
A: Its inhibition is 6%.

Q: Which inhibition does the source give for Cn1c(-c2ccccc2)c(CCO)c2ccccc21 here?
A: The inhibition was 9%.

Q: How did the inhibition turn out when CC1(C)NC(=O)N(CNc2cc(Cl)ccc2Cl)C1=O was run?
A: Its inhibition is 0%.

Source: PubChem BioAssay
